PubChem BioAssay (NCATS)
Values joined by “and” are separate entries in the source; they are usually repeats but may differ in a detail not shown here. Equal values may be shown once. Records with an inconclusive call do not appear. Active and inactive are the calls of the source. The call rests on the fitted dose curve; in most records, active means well fitted curve in the direction sought with a large enough effect; inconclusive means small, poorly fitted or top-dose-only effect, or another doubt; inactive means no such curve, though single readings can be large; an effect the other way counts as inactive or inconclusive.

Legend:
[1] = Viability qHTS for spleen associated tyrosine kinase inhibitor (SYKi) naive MV4-11 cells (AID 1963823); further: nearly all actives have a fitted effect of over 40% in size
In short: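 qHTS, SYK inhibitor-naive MV4-11; 500 cells/well; 72 hr compound exposure, 37 C; CellTiter-Glo added, 10 min RT; luminescence read.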

[2] = Viability qHTS for spleen associated tyrosine kinase inhibitor (SYKi) drug resistant MV4-11 cells (AID 1963824); further: nearly all actives have a fitted effect of over 35% in size
In short: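 SYK inhibitor-resistant MV4-11 AML cells, 500 per well, added to predispensed compounds and incubated 72 hr at 37 C, 5% CO2. Viability measured by CellTiter-Glo luminescence after 10 min at room temperature.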

[3] = Cellular viability qHTS for adrenocortical cancer (ACC) cell line NCI-H295R (AID 1963990); further: nearly all actives have a fitted effect of over 60% in size
In short: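 IC50 and maximal efficacy derive from four-parameter logistic modelling of titration curves, with reads scaled between DMSO-only wells (0%) and doxorubicin hydrochloride (100% inhibition). Compounds spanned up to 46 uM over 48 h.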

[4] = Quantitative highthroughput screen to assess conditional lethalithy of NOMO1 cells grown in RPMI1640 with untreated serum (RPMI+s) (AID 1963876); further: nearly all actives have a fitted effect of over 35% in size;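 on Viability: 100% = DMSO wells and 0% = empty wells without cells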
In short: (§1)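 Each medium arm—HPLM with 10% dialyzed FBS, or RPMI1640 with 5 mM glucose and 10% untreated or dialyzed FBS—was screened against an 11-point, 3-fold compound titration for 48 h at 37 °C, with CellTiter-Glo luminescence as endpoint.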

[5] = Quantitative highthroughput screen to assess conditional lethalithy of NOMO1 cells grown in RPMI1640 with dialyzed fetal bovine serum (RPMI+ds) (AID 1963877); further: nearly all actives have a fitted effect of over 30% in size;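 on Viability: series mostly up to about 46 µM; 100% = DMSO control wells and 0% = empty wells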
In short: as §1

[6] = Quantitative highthroughput screen to assess conditional lethalithy of NOMO1 cells grown in Human Plasma-Like Medium with dialyzed fetal bovine serum (HPLM+ds) (AID 1963878); further: nearly all actives have a fitted effect of over 35% in size;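 on Viability: 100% = DMSO wells and 0% = empty wells on each plate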
In short: as §1

[7] = Quantitative highthroughput screen to assess conditional lethalithy of P12 Ichikawa cells grown in Human Plasma-Like Medium with dialyzed fetal bovine serum (HPLM+ds) (AID 1963879); conditions: Potency: viability; further: nearly all actives have a fitted effect of over 35% in size; on Viability: series mostly up to about 46 µM
In short: as §1

[8] = Quantitative highthroughput screen to assess conditional lethalithy of P12 Ichikawa cells grown in RPMI1640 with untreated serum (RPMI+s) (AID 1963881); conditions: Potency: viability; further: nearly all actives have a fitted effect of over 35% in size;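 on Viability: series mostly up to about 46 µM; 100% = DMSO wells and 0% = empty wells without cells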
In short: as §1

[9] = Quantitative highthroughput screen to assess conditional lethalithy of SEM cells grown in Human Plasma-Like Medium with dialyzed fetal bovine serum (HPLM+ds) (AID 1963882); further: nearly all actives have a fitted effect of over 35% in size; on Viability: series mostly up to about 46 µM
In short: as §1

[10] = Quantitative highthroughput screen to assess conditional lethalithy of SEM cells grown in RPMI1640 with unreated serum (RPMI+s) (AID 1963883); further: nearly all actives have a fitted effect of over 35% in size;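 on Viability: 100% = DMSO wells and 0% = empty wells without cells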
In short: as §1

[11] = Quantitative highthroughput screen to assess conditional lethalithy of SEM cells grown in RPMI1640 with dialyzed fetal bovine serum (RPMI+ds) (AID 1963884); further: nearly all actives have a fitted effect of over 35% in size;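 on Viability: series mostly up to about 46 µM; 100% = DMSO control wells and 0% = empty wells without cells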
In short: as §1

[12] = Cellular viability qHTS for adrenocortical cancer (ACC) cell line SW-13 (AID 1963989); conditions: SW-13 ACC cells viability, CellTiter-Glo, 48 h; activity (max response): active compounds read low; further: nearly all actives have a fitted effect of over 65% in size;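 on activity (max response): cells grown in serum-free medium with ITS supplement; on the % scale 0 is the no-effect control and ±100 the full control effect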
In short: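 Luminescent ATP read-out (CellTiter-Glo, 20 min at room temperature) measured metabolically competent SW-13 cells after 48 h compound treatment. Final concentrations spanned up to 46 uM; bortezomib served as positive control.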

[13] = Quantitative highthroughput screen to assess conditional lethalithy of P12 Ichikawa cells grown in RPMI1640 with dialyzed fetal bovine serum (RPMI+ds) (AID 1963880); conditions: Potency: P12-Ichikawa viability; further: nearly all actives have a fitted effect of over 35% in size;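 on Viability: 100% = DMSO wells and 0% = empty wells on each plate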
In short: as §1
Potency means the concentration at half of the fitted maximal effect.

CN1CCN(c2ccc3nc(-c4cc(C(C)(C)C)c(OCCCC(=O)NCCCN=[N+]=[N-])c(C(C)(C)C)c4)[nH]c3c2)CC1
active: Potency [1] 5.25 µM | Potency [2] 5.25 µM | Potency [3] 3.16 µM

O=S(=O)(c1cccc2c(I)cccc12)N1CCCNCC1
active: Potency [1] 7.42 µM | Potency [2] 16.4 µM | Potency [3] 25.1 µM

CC(C)C(C)C=CC(C)C1CCC2C3=CC=C4CC(O)CCC4(C)C3CCC21C (centres undefined)
inactive: Potency [1] | Potency [4] | Potency [5] | Potency [6] | Potency [7] | Potency [8] | Potency [9] | Potency [10] | Potency [11] | activity (max response) [12] 11.2% | Potency [3]

Cc1cccc(Nc2nc(-c3ccncc3)cs2)c1
active: Potency [1] 8.2 µM | Potency [13] 18.7 µM | Potency [3] 25.1 µM
inactive: Potency [4] | Potency [5] | Potency [6] | Potency [7]

CCCCC(CC)COC(=O)C(C#N)=C(c1ccccc1)c1ccccc1 (centres undefined)
active: Potency [1] 26.6 µM
inactive: Potency [4] | Potency [5] | Potency [6] | Potency [7] | Potency [13] | Potency [8] | Potency [9] | Potency [10] | activity (max response) [12] 0.298% and -14.7% | Potency [3]

C[C@H](NC(=O)[C@@H](O)c1cc(F)cc(F)c1)C(=O)N[C@@H]1C(=O)N(C)c2ccccc2-c2ccccc21
inactive: Potency [1] | Potency [4] | Potency [5] | Potency [6] | Potency [7] | Potency [13] | Potency [8] | Potency [9] | Potency [10] | activity (max response) [12] -11.3% | Potency [3]

COc1ccccc1-c1cccc(-c2c(O)c3cc(C#N)c(Cl)cc3[nH]c2=O)c1
active: Potency [4] 17.1 µM | Potency [5] 19.1 µM | Potency [6] 6.79 µM | Potency [7] 4.81 µM | Potency [13] 8.55 µM | Potency [8] 10.8 µM | Potency [9] 8.55 µM | Potency [10] 2.7 µM | Potency [11] 5.4 µM
inactive: Potency [1] | activity (max response) [12] -20.9% | Potency [3]

Clc1ccc(C(c2ccccc2Cl)C(Cl)Cl)cc1 (centres undefined)
active: Potency [3] 13 µM
inactive: Potency [1] | Potency [4] | Potency [5] | Potency [6] | Potency [7] | Potency [13] | Potency [8] | activity (max response) [12] -27.3%

NC(=O)c1cccc(-c2cc(Nc3ccc(OC(F)(F)F)cc3)ncn2)c1
inactive: Potency [4] | Potency [5] | Potency [6] | Potency [7] | Potency [13] | Potency [8]
active: Potency [1] 10.3 µM and 5.25 µM | Potency [12] 15.8 µM

O=C1c2ccccc2-[n+]2ccc3c([nH]c4ccccc43)c21
active: Potency [1] 0.82 µM | Potency [4] 6.62 µM | Potency [5] 5.9 µM | Potency [6] 5.26 µM | Potency [7] 8.33 µM | Potency [13] 9.35 µM | Potency [8] 8.33 µM | Potency [9] 2.64 µM | Potency [10] 3.32 µM | Potency [11] 3.32 µM | Potency [12] 2.82 µM | Potency [3] 2.82 µM

CCN(c1ccccc1)c1cc(NC)[n+](C)c(C)n1
active: Potency [1] 18.6 µM
inactive: Potency [4] | Potency [5] | Potency [6] | Potency [7] | Potency [13] | Potency [8] | Potency [9] | Potency [10] | activity (max response) [12] -0.574% | Potency [3]

Cc1cccc(-c2[nH]c(C(C)(C)C)nc2-c2ccc3c(c2)OCO3)n1
active: Potency [1] 2.35 µM | Potency [4] 8.33 µM | Potency [5] 9.35 µM | Potency [6] 10.5 µM | Potency [7] 9.35 µM | Potency [13] 11.8 µM | Potency [8] 10.5 µM | Potency [9] 8.33 µM | Potency [10] 9.35 µM | Potency [12] 7.94 µM | Potency [3] 4.47 µM
